# From the supplement of paper PMC8728848
# The sample as a whole holds a higher share of the strongest signals than the screen did.
# How the values were obtained:
# Experiment in all cases: glycan array binding signal (z-score within array); higher = stronger binding
# Conditions in all cases: glycan notation: IUPAC condensed, linker removed
# [1] = molecular target: Fuc(a1-2)Gal(b1-4)GlcNAc(b1-3)Gal(b1-4)GlcNAc(b1-3)Gal(b1-4)GlcNAc
# In short: (§1)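 Negative Z-scores can be read as non-binding. The Z-score is calculated within each array and then averaged across arrays of one protein sequence at different concentrations or buffers and across linkers. Arrays, 3228 in all, were curated from the Consortium for Functional Glycomics database and kept only where the protein sequence was available.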
# [2] = molecular target: Fuc(a1-2)Gal6S(b1-4)GlcNAc
# In short: as §1
# [3] = molecular target: Fuc(a1-3)[Gal3S(b1-4)]Glc6S
# In short: as §1
# [4] = molecular target: Fuc(a1-3)[Gal3S(b1-4)]GlcNAc6S
# In short: as §1
# [5] = molecular target: Fuc(a1-3)[GalNAc(b1-4)]GlcNAc
# In short: as §1
# [6] = molecular target: Gal(b1-4)GlcNAc(b1-3)[Gal(b1-4)GlcNAc(b1-6)]GalNAc
# In short: as §1
# [7] = molecular target: Gal3S(b1-3)[Fuc(a1-4)]GlcNAc
# In short: as §1
# Gal3S(b1-4)Glc = molecular target: Gal3S(b1-4)Glc
# In short: as §1
# Gal3S6S(b1-4)GlcNAc6S = molecular target: Gal3S6S(b1-4)GlcNAc6S
# In short: as §1
# GalNAc(b1-3)Gal = molecular target: GalNAc(b1-3)Gal
# In short: as §1
# [8] = molecular target: GlcNAc(b1-4)Gal(b1-4)GlcNAc
# In short: as §1
# [9] = molecular target: Neu5Ac(a2-3)Gal(b1-4)[Fuc(a1-3)]GlcNAc6S
# In short: as §1
# [10] = molecular target: Neu5Ac(a2-3)[GalNAc(b1-4)]Gal(b1-4)GlcNAc
# In short: as §1
# Neu5Ac(a2-6)Gal(b1-4)Glc = molecular target: Neu5Ac(a2-6)Gal(b1-4)Glc
# In short: as §1
# [11] = molecular target: Neu5Ac(a2-6)Gal(b1-4)GlcNAc(b1-3)Gal(b1-4)[Fuc(a1-3)]GlcNAc(b1-3)Gal(b1-4)[Fuc(a1-3)]GlcNAc
# In short: as §1
# [12] = molecular target: Neu5Ac(a2-8)Neu5Ac(a2-8)Neu5Ac
# In short: as §1
# [13] = molecular target: Neu5Ac(a2-8)Neu5Ac(a2-8)Neu5Ac(a2-3)[GalNAc(b1-4)]Gal(b1-4)Glc
# In short: as §1
# Neu5Ac(b2-6)GalNAc = molecular target: Neu5Ac(b2-6)GalNAc
# In short: as §1
binder,measurement,setting,value
"L-Selectin (Mus musculus), P18337 (protein) MVFPWRCEGTYWGSRNILKLWVWTLLCCDFLIHHGTHCWTYHYSEKPMNWENARKFCKQNYTDLVAIQNKREIEYLENTLPKSPYYYWIGIRKIGKMWTWVGTNKTLTKEAENWGAGEPNNKKSKEDCVEIYIKRERDSGKWNDDACHKRKAALCYTASCQPGSCNGRGECVETINNHTCICDAGYYGPQCQYVVQCEPLEAPELGTMDCIHPLGNFSFQSKCAFNCSEGRELLGTAETQCGASGNWSSPEPICQVVQCEPLEAPELGTMDCIHPLGNFSFQSKCAFNCSEGRELLGTAETQCGASGNWSSPEPICQETNRSFSKIKEGDYNPLFIPVAVMVTAFSGLAFLIWLARRLKKGKKSQERMDDPY",glycan array binding signal (z-score),[1],-0.485
same,glycan array binding signal (z-score),[2],-0.072
same,glycan array binding signal (z-score),[3],3.99
same,glycan array binding signal (z-score),[4],4.9
same,glycan array binding signal (z-score),[5],-0.454
same,glycan array binding signal (z-score),[6],-0.393
same,glycan array binding signal (z-score),[7],3.61
same,glycan array binding signal (z-score),Gal3S(b1-4)Glc,0.558
same,glycan array binding signal (z-score),Gal3S6S(b1-4)GlcNAc6S,4.38
same,glycan array binding signal (z-score),GalNAc(b1-3)Gal,-0.436
same,glycan array binding signal (z-score),[8],-0.044
same,glycan array binding signal (z-score),[9],8.82
same,glycan array binding signal (z-score),[10],-0.282
same,glycan array binding signal (z-score),Neu5Ac(a2-6)Gal(b1-4)Glc,-0.214
same,glycan array binding signal (z-score),[11],-0.252
same,glycan array binding signal (z-score),[12],-0.493
same,glycan array binding signal (z-score),[13],-0.235
same,glycan array binding signal (z-score),Neu5Ac(b2-6)GalNAc,-0.495
